# Laboratory results: the supplement of paper PMC10498489
# Among all 2,300 compounds or so, about 330 (14%) showed activity.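 Rule for the calls: active = median modified Z-score above 1.96; inactive = 1.96 or below.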 A selection follows.
# Test system: HepG2 Srxn1-GFP reporter cells (+30 nM CDDO-Me)
# Experiment: Srxn1-GFP intensity median modified Z-score relative to plate median; higher = stronger NRF2 / oxidative stress reporter activation, active = hit call of the paper
# Settings: 10 µM; exposure time: 24h
# Procedure, shortened: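 Values give the median, over replicates, of the modified Z-score of GFP intensity on each plate. HepG2 Srxn1-GFP BAC reporter cells were co-treated for 24 h with an NRF2 activator at 30 nM and compound at 10 μM (≤0.1% DMSO) in three replicate plates, then analysed per cell for cytoplasmic GFP on confocal images with at least 100 cells. Scaling used 1.4826 × median absolute deviation.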
row,SMILES,Srxn1-GFP intensity median modified Z-score
1,COc1cc2[nH]c(N(C)CCCNC(=O)C3CCCO3)nc(=N)c2cc1OC (stereo not drawn) [euspeclibcmpd2275],-0.081 (inactive)
2,COc1cc([C@@H]2c3cc4c(cc3C(O[C@@H]3O[C@@H]5CO[C@@H](c6cccs6)OC5[C@H](O)[C@H]3O)C3COC(=O)C32)OCO4)cc(OC)c1O (stereo partly drawn) [euspeclibcmpd647],8.51 (active)
3,COc1ccc(CCN(C)CCCC(C#N)(c2ccc(OC)c(OC)c2)C(C)C)cc1OC (stereo not drawn) [euspeclibcmpd958],5.38 (active)
4,COC1=CC(=O)C=C(OC)C1=O [euspeclibcmpd2007],0.392 (inactive)
5,CC(=O)O[C@H]1CCC2(C)C3=C(CCC2C1(C)C)[C@]1(C)CCC(C(C)CCC=C(C)C)[C@@]1(C)CC3 (stereo partly drawn) [euspeclibcmpd2332],-0.0515 (inactive)
6,Cc1c(NC(=O)c2ccsc2)c(=O)n(-c2ccccc2)n1C,0.403 (inactive)
7,Cc1cc2nc3c(=O)[nH]c(=O)nc-3n(C[C@@H](O)[C@@H](O)[C@@H](O)CO)c2cc1C [euspeclibcmpd751],-0.238 (inactive)
8,CCC(C)[C@H]1O[C@]2(C=C[C@@H]1C)C[C@@H]1C[C@@H](C/C=C(\C)[C@@H](OC3C[C@H](OC)C(O[C@H]4C[C@H](OC)[C@@H](O)[C@H](C)O4)[C@H](C)O3)[C@@H](C)/C=C/C=C3\CO[C@@H]4[C@H](OC)C(C)=CC(C(=O)O1)[C@]34O)O2 (stereo partly drawn) [euspeclibcmpd1403],5.69 (active)
9,Cn1c(=O)c2c(ncn2CC2OCCO2)n(C)c1=O [euspeclibcmpd483],-0.13 (inactive)
10,CC1=C(C(=O)O)N2C(=O)C(=NC(=O)C(N)C3CC=CCC3)C2SC1 (stereo not drawn) [euspeclibcmpd49],-0.299 (inactive)
11,Cc1cc[nH]c(=NS(=O)(=O)c2ccc(N)cc2)n1 [euspeclibcmpd275],-0.506 (inactive)
12,CC1(C)[C@@H]2CC[C@]1(C)C(=O)C2 [euspeclibcmpd42],-0.12 (inactive)
13,CC(C(=O)O)C1CCC2C3CC=C4CC(O)CCC4(C)C3CCC12C (stereo not drawn) [euspeclibcmpd1985],0.801 (inactive)
14,CCCCCC1C(=O)CCC1CC(=O)OC (stereo not drawn) [euspeclibcmpd1637],-0.322 (inactive)
15,CC(C)(C)NC[C@@H](O)COc1nsnc1N1CCOCC1 [euspeclibcmpd295],-0.119 (inactive)
16,COC(=O)N=c1[nH]c2ccc([S+]([O-])c3ccccc3)cc2[nH]1 (stereo not drawn) [euspeclibcmpd738],-0.824 (inactive)
17,CN[C@@H]1[C@H](OC2[C@H](O[C@H]3[C@H](O)[C@@H](O)[C@H](N=C(N)N)[C@@H](O)[C@@H]3N=C(N)N)O[C@@H](C)[C@]2(O)C=O)O[C@@H](CO)[C@H](O)[C@H]1O (stereo partly drawn) [euspeclibcmpd270],-0.445 (inactive)
18,CC(C)c1ccc2oc3[nH]c(=N)c(C(=O)O)cc3c(=O)c2c1 [euspeclibcmpd492],1.12 (inactive)
19,O=C(O)/C=C/C=C/c1ccccc1 [euspeclibcmpd1620],-0.147 (inactive)
20,CC1=CC(=O)C2C(C)(C)CCC[C@]2(C)[C@@]1(O)CCc1ccoc1 (stereo partly drawn) [euspeclibcmpd1719],17.2 (active)
21,COc1ccc(CCN2CCC(N=c3[nH]c4ccccc4n3Cc3ccc(F)cc3)CC2)cc1 [euspeclibcmpd1296],-0.744 (inactive)
22,CC(=O)C1CCC2C3=CC=C4CC(=O)CC[C@@]4(C)C3CC[C@]12C (stereo partly drawn) [euspeclibcmpd815],1.45 (inactive)
23,COc1cc(O)c(C(=O)c2ccccc2)cc1O [euspeclibcmpd1987],-0.376 (inactive)

row,SMILES,Srxn1-GFP intensity median modified Z-score
1,O=C(Nc1cc(Cl)cc(Cl)c1O)c1c(O)c(Cl)cc(Cl)c1Cl [euspeclibcmpd2236],4.91 (active)
2,O=C(O)C1=C(CSc2nnnn2CS(=O)(=O)O)CSC2C(NC(=O)C(O)c3ccccc3)C(=O)N12 (stereo not drawn) [euspeclibcmpd2255],0.114 (inactive)
3,CC(=O)NCCc1ccc(O)c(C2C(=O)C(=O)c3c(c(O)c4c(C(=O)O)c(C(=O)O)c(O)cc4c3O)C2=O)c1 (stereo not drawn) [euspeclibcmpd1580],-0.208 (inactive)
4,O=C(O)c1cccnc1 [euspeclibcmpd2043],-0.519 (inactive)
5,CCOC(=O)C(CCc1ccccc1)NC(C)C(=O)N1C(C(=O)O)CC2CCCCC21 (stereo not drawn) [euspeclibcmpd732],9.5 (active)
6,Cc1cc(=O)cc(O)o1 [euspeclibcmpd1585],0.226 (inactive)
7,CSCCC(NC(=O)[C@H](Cc1c[nH]c2ccccc12)NC(=O)CCNC(=O)OC(C)(C)C)C(=O)N[C@@H](CC(=O)O)C(=O)N[C@@H](Cc1ccccc1)C(N)=O (stereo partly drawn) [euspeclibcmpd918],-0.345 (inactive)
8,O=C(O)CCCCCCCCCCCCC1C=CCC1 (stereo not drawn) [euspeclibcmpd1516],10.6 (active)
9,CC(=O)NC(CC(C)C)C(=O)O (stereo not drawn) [euspeclibcmpd1070],-0.124 (inactive)
10,Oc1c(Cl)cc(Cl)c(Cl)c1Cc1c(O)c(Cl)cc(Cl)c1Cl [euspeclibcmpd146],44.1 (active)
11,O=C(O)Cc1cc(I)c(Oc2ccc(O)c(I)c2)c(I)c1 [euspeclibcmpd1243],8.98 (active)
12,COc1ccc(-c2oc3ccccc3c(=O)c2OC)cc1 [euspeclibcmpd1341],0.287 (inactive)
13,CC(O)CN(CCN(CC(C)O)CC(C)O)CC(C)O (stereo not drawn) [euspeclibcmpd990],-0.227 (inactive)
14,CC(C)N=c1nccc[nH]1 [euspeclibcmpd1194],-0.779 (inactive)
15,COC(=O)C(c1ccccc1Cl)N1CCc2sccc2C1 (stereo not drawn) [euspeclibcmpd599],-0.316 (inactive)
16,CCCCOc1ccc(C(=O)CCN2CCCCC2)cc1 [euspeclibcmpd107],3.53 (active)
17,COc1c2ccoc2nc2c(OC)c(OCC(O)C(C)(C)O)ccc12 (stereo not drawn) [euspeclibcmpd1658],26 (active)
18,Cc1c(C)c(O)c(C(=CCCCCC(=O)O)c2ccccc2)c(C)c1O [euspeclibcmpd470],-0.366 (inactive)
19,COC(=O)C1=C(C)N=C(C)C(C(=O)OCCN2CCN(C(c3ccccc3)c3ccccc3)CC2)C1c1cccc([N+](=O)[O-])c1 (stereo not drawn) [euspeclibcmpd869],5.13 (active)
20,CC(CCC(=O)O)C1CC[C@H]2C3[C@H](O)C[C@@H]4C[C@H](O)CCC4(C)[C@H]3C[C@H](O)C12C (stereo partly drawn) [euspeclibcmpd1325],-0.323 (inactive)
21,CC12CCC3c4ccc(O)cc4CCC3C1C[C@H](O)[C@@H]2O (stereo partly drawn) [euspeclibcmpd2315],-0.0343 (inactive)
22,CCCCC(CC)CN=C(N)N=C(N)NCCCCCCN=C(N)N=C(N)NCC(CC)CCCC (stereo not drawn) [euspeclibcmpd2037],0.191 (inactive)
23,CC(=O)OCC(=O)[C@@]1(O)CCC2C3CC=C4CC(=O)C=C[C@]4(C)[C@@]3(Cl)[C@@H](Cl)C[C@@]21C (stereo partly drawn) [euspeclibcmpd1222],-0.43 (inactive)

row,SMILES,Srxn1-GFP intensity median modified Z-score
1,CC(=O)/N=c1\sc(S(N)(=O)=O)nn1C [euspeclibcmpd555],0.456 (inactive)
2,CC(C)c1c(O)ccc2c1CCC1C(C)(C)CCC[C@]21C (stereo partly drawn) [euspeclibcmpd1572],8.09 (active)
3,COC(C)(C)CCC[C@H](C)C=CC=C(C)CC(=O)OC(C)C [euspeclibcmpd1162],0.521 (inactive)
4,NC(COP(=O)(O)O)C(=O)O (stereo not drawn) [euspeclibcmpd1153],-0.195 (inactive)
5,CC(C)(CO)C(=O)C(O)NCCC(=O)NCCSSCCNC(=O)CCNC(=O)C(O)C(C)(C)CO (stereo not drawn) [euspeclibcmpd1231],-0.621 (inactive)
6,c1ccc(C(c2ccccc2)(c2ccccc2)n2ccnc2)cc1,1.95 (inactive)
7,O[C@@H]1[C@H](O)CO[C@H]1O [euspeclibcmpd1668],-0.319 (inactive)
8,O=C(O)c1ccc2c(c1)OCO2 [euspeclibcmpd1566],-0.239 (inactive)
9,CNS(=O)(=O)Cc1ccc2[nH]cc(CCN(C)C)c2c1 [euspeclibcmpd759],-0.145 (inactive)
10,O=C(O)C1CSCN1 (stereo not drawn) [euspeclibcmpd1135],-0.116 (inactive)
11,C=CCOC(=O)C1=C(C)NC(C)=C(C(=O)OCC=C)C1/C=C/c1ccccc1,4.92 (active)
12,OC[C@@H](O)[C@@H](O[C@@H]1O[C@H](CO)[C@H](O)[C@H](O)[C@H]1O)[C@H](O)[C@@H](O)CO [euspeclibcmpd2389],-0.142 (inactive)
13,CCOc1ccc(C(=O)c2ccc(O)c(O)c2O)cc1 [euspeclibcmpd1369],0.486 (inactive)
14,C=C(C)[C@@H]1CC[C@]2(C)CC[C@]3(C)[C@@H](CCC4[C@@]5(C)CC[C@H](OC(C)=O)C(C)(C)C5CC[C@]43C)C12 (stereo partly drawn) [euspeclibcmpd1452],-0.35 (inactive)
15,COc1ccc2c(c1)OCC(Cc1ccc(OC)c(O)c1)C2=O (stereo not drawn) [euspeclibcmpd1628],21.4 (active)
16,C[C@]12CCC3c4ccc(OS(=O)(=O)O)cc4CCC3C1CC[C@H]2O (stereo partly drawn) [euspeclibcmpd2359],0.435 (inactive)
17,CN[C@H](CC(C)C)C(=O)NC1C(=O)N[C@@H](CC(N)=O)C(=O)N[C@H]2C(=O)Nc3c(O)[nH]c(c(O)[nH]c(=C(O)O)c4cc(O)cc(O)c4c4cc3ccc4O)[C@H](O)c3ccc(c(Cl)c3)Oc3cc2cc(c3O[C@@H]2OC(CO)[C@@H](O)[C@H](O)[C@H]2O[C@H]2C[C@](C)(N)[C@H](O)[C@H](C)O2)Oc2ccc(cc2Cl)[C@H]1O (stereo partly drawn) [euspeclibcmpd319],0.197 (inactive)
18,COc1ccc2cc1Oc1ccc(cc1)C[C@H]1c3c(cc4c(c3Oc3cc5c(cc3OC)CCN(C)[C@@H]5C2)OCO4)CCN1C [euspeclibcmpd1270],4.85 (active)
19,COc1cc(OC)c2c(=O)c(-c3ccccc3)c(C)oc2c1OC [euspeclibcmpd2303],1.35 (inactive)
20,CCCCCCCCCCOc1cc2c(=O)c(C(=O)OCC)c[nH]c2cc1OCC [euspeclibcmpd775],0 (inactive)
21,CCCCNC(=O)c1ccc(NC(C)=O)cc1,0.99 (inactive)
22,CCCCC(=O)N(Cc1ccc(-c2ccccc2-c2nn[nH]n2)cc1)C(C(=O)O)C(C)C (stereo not drawn) [euspeclibcmpd719],-1.02 (inactive)
